Data from PubChem BioAssay (NCI).
“And” between values parts separate entries of the source, which are not always exact repeats. Identical values can stand only once. About 83,000 compounds went through this panel and 20% of them were active in at least one assay; those are over-represented in the sample as a whole.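 Each cell line was grown in a 96-well plate and treated with one concentration of compound for 48 hours. Values below 10 were considered active.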 Values without a mark were called inactive. The source made the active and inactive calls.

System: MDA-MB-468 breast
Experiment: NCI-60 one-dose screen, 48 h (100 = growth as untreated, 0 = no growth, -100 = all killed)
Conditions: 10 µM unless noted

Compound	growth
Cc1cc(Nc2nc(-c3cccnc3)nc3ccccc23)n[nH]1	26.8%
c1csc([C@@H]2C[C@@H]3Cc4ccc5ccccc5c4N2O3)c1	99.2%
N#CSCC1CC(O)(c2ccccc2)CC(c2ccc(F)cc2)O1 (stereo unspecified)	5.99% (active)
C#Cc1cccc(NC(=O)c2ccccc2NC(=O)C=C)c1	70.9% [8.25 µM]
O=C(OCC1CCCO1)c1ccc([N+](=O)[O-])cc1 (stereo unspecified)	88.9%
OCC1OC(n2cnc3c(=S)nc[nH]c32)C(O)C1O (stereo unspecified)	-6.42% (active)
C=C(C)[C@@H]1CC[C@]2(C(=O)O)CC[C@]3(C)[C@H](CC[C@@H]4[C@@]5(C)C[C@@H](Cc6cn(CCO[C@@H]7O[C@H](COC(C)=O)[C@H](OC(C)=O)[C@H](OC(C)=O)[C@H]7OC(C)=O)nn6)[C@H](O)C(C)(C)[C@@H]5CC[C@]43C)[C@@H]12	64.4%
O=c1ccccc(-c2ccc(-c3ccco3)cc2)c1O	12.1%
COC(=O)CCCNc1c(-c2c(O)c(O)cc3c(O)c(-c4c(C)cc5c(-c6nc7ccccn7c6NCCCC(=O)OC)c(O)c(O)cc5c4O)c(C)cc23)nc2ccccn12	26.9%
O=C1C(Cl)=C(NCCCCCCNC2=C(Cl)C(=O)c3ccccc3C2=O)C(=O)c2ccccc21	89.2%
COc1cc(/C=C/c2cc(/C=C/c3ccc(O)c(OC)c3)n(C(=O)Nc3ccc(F)c(Cl)c3)n2)ccc1O	-27.6% (active)
CCCN(CCC)CCCNC(=O)c1cc2c(-c3ccc(OC)c(OC)c3)nn(C)c2s1	39%
Cc1ccc2nc(NC(=O)CSc3nc(Nc4ccc([N+](=O)[O-])cc4)c(C#N)c(-c4ccccc4)n3)sc2c1	105%
O=C(O)CSc1ccc(NCc2oc(CO)cc(=O)c2O)cc1	108%
COc1cc2c(O)n(CCCn3ccnc3)c3c4cnc5cccc(c(=O)c3c2cc1OC)c54	4.34% (active)
COc1ccc(-n2[nH]c3c(cnc4ccccc43)c2=O)cc1	108% and 99.5%
COc1cccc(CCC(=O)c2cc3c(N)c(C(=O)Nc4cccc(Cl)c4C)sc3nc2C)c1	15.1%
O=c1ccc2ccc(OCCN3CCCCC3)cc2o1	105%

Compound	growth
COc1ccccc1CNc1nc(N)nc2[nH]c3ccc(O)cc3c12	45.2%
Cc1cc(NS(=O)(=O)c2ccc(NC(=O)CSc3nc4ccccc4c(=O)n3-c3ccccc3)cc2)no1	91%
O=c1oc2cc(OS(=O)(=O)C3CC3)ccc2c2c1CCCCCC2	39%
COc1cc(/C=C\c2cc(/C=C\c3ccc(O)c(OC)c3)n(C(=O)COc3ccccc3)n2)ccc1O	-1.76% (active)
CCN(C(=O)CCl)C(C)(C)C(SSSC(c1ccc(Cl)cc1)C(C)(C)N(CC)C(=O)CCl)c1ccc(Cl)cc1 (stereo unspecified)	5.76% (active)
CC1CCN(S(=O)(=O)c2ncsc2-c2ccccc2)CC1	94.4%
COc1ccc2nc3cc(Cl)ccc3c(Nc3ccc(O)c(CN4CCCC4)c3)c2c1	-35.9% (active)
CC(C)C(C(=O)CCN(C)C)c1ccc(Cl)cc1 (stereo unspecified)	78.6%
O=C(CCl)Nc1ccc2c(Nc3cc(O)ccc3Cl)ncnc2c1	-61.7% (active)
COc1cc(/C=C2\CCC/C(=C\c3cc(CN4CCCC4)c(O)c(OC)c3)C2=O)cc(CN2CCCC2)c1O	67.2%
N#CC1C(=O)c2ccccc2C1c1ccccc1 (stereo unspecified)	94.3% and 119%
COc1ccc(C(=O)/C=C/c2ccc(C)cc2)cc1OC	47.6%
O=[N+]([O-])c1ccc(Oc2nc(Nc3ccc(O[C@H]4CO[C@H]5[C@@H]4OC[C@@H]5O)c(Cl)c3)ncc2F)c(Cl)c1	15.8%
Cc1nnc(/N=C2\NC(=O)/C(=C/C=C/c3ccccc3)S2)s1	53%
Clc1ccc(/C=C/c2nc(Nc3ccc(Cl)cc3)c3ccccc3n2)cc1	110%
COc1ccc2c(C3=C(c4cn(C)c5ccccc45)C(=O)NC3=O)coc2c1	30.5%
COc1cc2cc(Oc3ccc(NC(=O)Nc4ccccc4)cc3)c(C)nc2cc1OCCN1CCCCC1	79.5%
Nc1nc(-c2cccc([N+](=O)[O-])c2)c(N=Nc2ccc(Br)cc2)s1	-45.7% (active)
